Screens (PubChem BioAssay)
IL1B secr inh – qHTS for Inhibitors of Inflammasome Signaling: IL-1-beta AlphaLISA Primary Screen | 4.7% of 360,000 active | AID 743279, 2014 | activity change, % at 57.5 µM | THP-1 LPS/ATP IL-1B secretion, AlphaLISA, 16 h; hits give low values; in the data active = activity change below about -50%; inconclusive = mostly about -30% to -49%; also: % is scaled to controls: 0 for no effect and ±100 for the full control effect
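THP-1 cells pretreated 1 hr with compounds (up to 57.5 uM final), then stimulated with LPS (250 ng/mL final) plus ATP (1.25 mM final); secreted IL-1B measured by AlphaLISA after 16 hr, decreased signal indicating inhibition.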
D3 antag – qHTS of D3 Dopamine Receptor Antagonist: qHTS; D(3) dopamine receptor (Homo sapiens), P35462; D3R cells, DiscoveRx beta-arrestin luminescence, antagonist mode; hits give low values; max response, negative = inhibition, %; 2.5% of 360,000 active; AID 652054, 2013; in the data active = max response below about -50%; inconclusive = no clear call, values can overlap the other calls; also: % is scaled to controls: 0 for no effect and ±100 for the full control effect
Target sequence (P35462 whole entry, looked up): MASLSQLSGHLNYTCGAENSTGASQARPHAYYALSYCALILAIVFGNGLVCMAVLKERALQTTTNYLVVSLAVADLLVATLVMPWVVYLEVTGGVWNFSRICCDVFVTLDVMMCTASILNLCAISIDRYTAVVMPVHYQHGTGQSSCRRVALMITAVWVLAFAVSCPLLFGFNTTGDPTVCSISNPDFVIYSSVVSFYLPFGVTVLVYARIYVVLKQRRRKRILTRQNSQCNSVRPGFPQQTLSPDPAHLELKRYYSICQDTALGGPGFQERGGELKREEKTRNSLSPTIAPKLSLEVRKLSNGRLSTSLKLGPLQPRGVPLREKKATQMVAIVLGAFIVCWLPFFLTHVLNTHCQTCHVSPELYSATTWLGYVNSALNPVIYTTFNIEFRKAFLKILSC
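Cells plated overnight at 1500 cells/well, then exposed to library compounds with dopamine controls for 90 minutes at 37 degrees C. DiscoveRx reagent added for 30–60 minutes at room temperature; luminescence read, quantitative HTS format.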
ATXN2 expr inh – Primary qHTS for Inhibitors of ATXN expression. 0.72% of 360,000 active. HEK-293 ATXN2-luciferase reporter, luminescence, 24 h. AID 1745845, 2022. Potency, µM (top dose mostly 57 µM), for inactives: at the highest dose activity change, negative = inhibition, hits mostly inhibitors; also: potency is read from the fitted curve at half-maximal effect; % is scaled to controls: 0 for no effect and ±100 for the full control effect; nearly all actives have a fitted effect of over 55% in size
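qHTS (up to 57 uM final) was run with 24 h compound exposure of reporter cells at 37 °C. Each well was multiplexed: SteadyGlo luminescence measured ATXN2-luciferase expression after a fluorogenic Gly-Phe-AFC viability readout (25 uM final).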
DRD3 agonist – qHTS of D3 Dopamine Receptor Agonist: qHTS. D(3) dopamine receptor (Homo sapiens), P35462. D3R DiscoveRx beta-arrestin cells, luminescence, 90 min. max activation, %. 0.58% of 410,000 active. AID 652048, 2013; in the data active = max activation above about 30%; also: 0% is about no effect
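Agonist-mode cell screen: cells plated at 1500/well and incubated overnight at 37 °C, then exposed to library compounds for 90 min at 37 °C. Detection reagent was added for 30–60 min at room temperature, and luminescence was read.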
ATXN viability – Viability Counterscreen for Primary qHTS for Inhibitors of ATXN expression; S2 cells (HEK-293 line with an ATXN2-luciferase reporter) viability, CellTiter-Fluor protease fluorescence, 24 h; AID 651635, 2014; Potency, µM (titrated, usually from 56.7 µM), hits mostly cytotoxic; 0.49% of 400,000 active; also: potency is read from the fitted curve at half-maximal effect; nearly all actives have a fitted effect of over 40% in size
Integrin act MD – qHTS for Activators of Integrin-Mediated Alleviation for Muscular Dystrophy; alpha7betagal myoblasts, beta-gal FDG fluorescence, 48 h; Potency, µM (top dose mostly 38.3 µM), for inactives: at the highest dose activation, hits mostly activators; 0.064% of 350,000 active; AID 624291, 2012;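 also: potency is read from the fitted curve at half-maximal effect; 100% = response of the positive control SU9516; nearly all actives have a fitted effect of over 60% in size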
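Alpha7betagal+/- myoblasts (passage 13) were plated 16-24 hr, then exposed to compounds (1:260 dilution of DMSO stock) for 48 hours at 37C. After MPER lysis, β-galactosidase reporter activity was read as FDG fluorescence (ex 480/em 540) after 30 minutes.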
The depositor's hits bear a star. A selection: hits, their analogues and other compounds. The true share with any hit is near 7%. Unless noted, calls follow the shape of the dose curve; as a rule, active = well fitted curve in the direction sought with a large enough effect; inconclusive = small, poorly fitted or top-dose-only effect, or another doubt; inactive = no such curve, though single readings can be large; an effect the other way counts as inactive or inconclusive.

Results for COc1cccc2[nH]c3c(=O)[nH]cnc3c12 ?
IL1B secr inh: 40; D3 antag: 3; ATXN2 expr inh: 15%; DRD3 agonist: 12; Integrin act MD: 14%

Results for Cc1cccc(NC(=S)N(CCN(C)C)Cc2cc3cc(C)ccc3[nH]c2=O)c1 ?
IL1B secr inh: -65*; D3 antag: -5; ATXN2 expr inh: -26%; DRD3 agonist: -7; ATXN viability: inactive; Integrin act MD: -5%

How did O=C(C1CCCN(S(=O)(=O)c2cccc3nsnc23)C1)N1CCN(c2cccc(Cl)c2)CC1 (stereo not given) do in these assays?
ATXN2 expr inh: -35%; DRD3 agonist: 32*; ATXN viability: inactive

What do the screens show for `O=C(CN1C(=O)NC2(CCCCC2)C1=O)NCCc1ccccc1`?
IL1B secr inh: 13; D3 antag: 11; DRD3 agonist: 4; ATXN viability: inactive; Integrin act MD: 29%

What do the screens show for `O=C(NC1CCN(Cc2ccc(F)cc2)CC1)c1ccccc1`?
IL1B secr inh: 2; D3 antag: -72*; ATXN2 expr inh: -9%; DRD3 agonist: -49; ATXN viability: inactive; Integrin act MD: -14%

How did O=C(OCc1ccccc1)C1CCCN1C(=O)c1cccs1 (stereo not given) do in these assays?
IL1B secr inh: 17; D3 antag: -6; ATXN2 expr inh: -2%; DRD3 agonist: -5; ATXN viability: inactive; Integrin act MD: 7%

What do the screens show for `Clc1ccc(-c2nnnn2-c2ccc(Cl)cc2)cc1`?
IL1B secr inh: 9; D3 antag: -8; ATXN2 expr inh: -19%; DRD3 agonist: -2; ATXN viability: inactive; Integrin act MD: -22%

How did Cc1nn(-c2ccccc2)c(Cl)c1C(=O)NCCCCNC(=O)c1c(C)nn(-c2ccccc2)c1Cl do in these assays?
IL1B secr inh: -14; D3 antag: -23; ATXN2 expr inh: 7%; DRD3 agonist: 4; ATXN viability: inactive; Integrin act MD: -4%

How did N#C/C(=C/c1ccc(N2CCCCC2)o1)c1cccc(F)c1 do in these assays?
IL1B secr inh: -28; D3 antag: -69*; ATXN2 expr inh: 109%; DRD3 agonist: -55; ATXN viability: inactive; Integrin act MD: -65%

How did C/C(=N/NC(=O)CNC(=O)COc1cccc(C)c1)c1ccco1 do in these assays?
IL1B secr inh: 7; D3 antag: -12; ATXN2 expr inh: 0%; DRD3 agonist: -3; ATXN viability: inactive; Integrin act MD: -19%

How did O=C(c1ccc(COc2ccc(Cl)cc2)o1)N1N=C(C(F)F)CC1(O)C(F)F (stereo not given) do in these assays?
IL1B secr inh: -74*; D3 antag: 6; ATXN2 expr inh: -13%; DRD3 agonist: 5; ATXN viability: inactive; Integrin act MD: -6%

How did CC(=O)N1CCN(C(=O)CNc2cc(C(F)(F)F)ccc2OCC(F)(F)F)CC1 do in these assays?
IL1B secr inh: -57*; D3 antag: -1; ATXN2 expr inh: 5%; DRD3 agonist: 5; ATXN viability: inactive; Integrin act MD: inconclusive

Results for CC(C)c1ccc(OCc2cc(=O)n3c4c(sc3n2)CCCC4)cc1 ?
ATXN2 expr inh: -5%; DRD3 agonist: 7; ATXN viability: inactive

Results for C=CCc1cc(CN2CC(C)OC(C)C2)c(O)c(OC)c1 (stereo not given) ?
IL1B secr inh: 3; D3 antag: -11; ATXN2 expr inh: -17%; DRD3 agonist: -11; ATXN viability: inconclusive; Integrin act MD: -10%

What do the screens show for `C=C1/C=C(\C)C(C)(O)CC(O)CC(=O)C(O)C(O)C(C)CC(C)OC(=O)/C(C)=C/CC/C=C/C(OC)C(O)CC(C)C1` (stereo not given)?
IL1B secr inh: -53*; D3 antag: 23; ATXN2 expr inh: inconclusive; DRD3 agonist: 7; ATXN viability: inconclusive; Integrin act MD: -16%

Results for CCOC1(OCC)C(c2ccc(Cl)cc2)C(C#N)(C#N)C1(OCC)OCC (stereo not given) ?
IL1B secr inh: -57*; D3 antag: -1; ATXN2 expr inh: inconclusive; DRD3 agonist: -2; ATXN viability: inconclusive; Integrin act MD: -59%

Results for O=C(NCCn1cccn1)c1ccc(OC2CCN(C(=O)C3CC3)CC2)cc1 ?
IL1B secr inh: -1; D3 antag: 12; ATXN2 expr inh: 7%; DRD3 agonist: -3; ATXN viability: inactive; Integrin act MD: -6%

How did C1CCC(OCCN2CCN(CCOC3CCCCC3)CC2)CC1 do in these assays?
IL1B secr inh: 7; D3 antag: -63*; ATXN2 expr inh: -4%; DRD3 agonist: -27; ATXN viability: inactive; Integrin act MD: -27%

How did NC(=S)N/N=C/c1ccc(-c2cc(Cl)c(Cl)cc2Cl)o1 do in these assays?
IL1B secr inh: 29; D3 antag: inconclusive; ATXN2 expr inh: 7%; DRD3 agonist: -8; ATXN viability: inactive; Integrin act MD: 11%

Results for COC(=O)CNc1nc(Cl)nc(Nc2ccc(Cl)cc2)n1 ?
IL1B secr inh: -14; D3 antag: 1; ATXN2 expr inh: 25%; DRD3 agonist: 8; ATXN viability: inactive; Integrin act MD: -7%

What do the screens show for `COc1ccc(C(=O)Nc2ccc3ncccc3c2)cc1`?
IL1B secr inh: -24; D3 antag: -11; ATXN2 expr inh: 20µM*; DRD3 agonist: -7; ATXN viability: inactive; Integrin act MD: 10%

How did COc1cccc(C(=O)NC2CC3CCCC(C2)N3Cc2ccc(F)cc2)c1 (stereo not given) do in these assays?
IL1B secr inh: 0; D3 antag: -107*; DRD3 agonist: -12; ATXN viability: inactive; Integrin act MD: 3%

How did Cc1c(C(=O)NCc2ccccc2C(F)(F)F)sc(=O)n1Cc1ccc(Cl)c(Cl)c1 do in these assays?
IL1B secr inh: -72*; D3 antag: -28; ATXN2 expr inh: -15%; DRD3 agonist: 0; ATXN viability: inactive

How did CCN(CC)CCOC(=O)c1c(C)oc2ccc(O)cc12 do in these assays?
IL1B secr inh: -11; D3 antag: -72*; ATXN2 expr inh: 6%; DRD3 agonist: -15; ATXN viability: inactive; Integrin act MD: 6%

How did CC(=O)Nc1cccc(NC(=O)Cc2cccs2)c1 do in these assays?
IL1B secr inh: 5; D3 antag: -17; DRD3 agonist: -2; ATXN viability: inactive; Integrin act MD: 8%

Results for COc1cc(/C=C/C(=O)N2CCN(C(=O)/C=C/c3cc(OC)c(OC)c(OC)c3)CC2)cc(OC)c1OC ?
IL1B secr inh: -8; D3 antag: 18; ATXN2 expr inh: 42%; DRD3 agonist: 3; ATXN viability: inactive; Integrin act MD: 9%

How did CCc1ccc(-c2nc(CN3CCC(C(=O)NCCN(CC)c4ccccc4)CC3)c(C)o2)cc1 do in these assays?
IL1B secr inh: -97*; D3 antag: 9; ATXN2 expr inh: -22%; DRD3 agonist: -2; ATXN viability: inconclusive; Integrin act MD: -24%
